# Reference: article PMC7862700, “An all-to-all approach to the identification of sequence-specific readers for epigenetic DNA modifications on cytosine”
# What was measured:
# Assay in all cases: DAPPL (digital affinity profiling via proximity ligation, sequencing); 10 mM Tris-HCl pH 7.5, 50 mM NaCl, 1 mM DTT, 4% glycerol, room temperature, 30 min; GST-TFs on glutathione beads, 16-mer random dsDNA library, 0.1% formaldehyde crosslink after washing; high values mean tight binding
# FEV = target: T1, FEV (Homo sapiens, UniProt Q99581 1-238); details: protein: recombinant; tags: N-terminal GST; dsDNA, one strand shown
# T1 sequence: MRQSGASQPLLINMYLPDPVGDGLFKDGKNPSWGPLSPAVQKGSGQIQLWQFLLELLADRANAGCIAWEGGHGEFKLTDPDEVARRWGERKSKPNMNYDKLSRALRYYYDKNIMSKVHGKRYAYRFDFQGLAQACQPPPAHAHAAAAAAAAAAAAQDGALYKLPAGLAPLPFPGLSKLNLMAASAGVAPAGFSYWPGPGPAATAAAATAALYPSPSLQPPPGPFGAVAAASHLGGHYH
# Summary of the method: (§1)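 Yeast served to express human transcription factors as GST fusions, which were then captured on glutathione beads and labelled with DNA barcodes. Pooled with a tag-only sample, they were incubated with 200 nmole of a 16-mer random double-stranded DNA library for 30 min at room temperature in Tris/NaCl/DTT/glycerol buffer, washed, crosslinked with 0.1% formaldehyde, ligated by proximity, amplified by PCR and sequenced. Dividing each hexamer's read frequency for a factor by its frequency for the tag-only sample gives the binding signal.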
# ETV5 = ETV5 (Homo sapiens, UniProt P41161 1-510); details: protein: recombinant; tags: N-terminal GST; dsDNA, one strand shown
# ETV5, sequence (P41161 whole entry): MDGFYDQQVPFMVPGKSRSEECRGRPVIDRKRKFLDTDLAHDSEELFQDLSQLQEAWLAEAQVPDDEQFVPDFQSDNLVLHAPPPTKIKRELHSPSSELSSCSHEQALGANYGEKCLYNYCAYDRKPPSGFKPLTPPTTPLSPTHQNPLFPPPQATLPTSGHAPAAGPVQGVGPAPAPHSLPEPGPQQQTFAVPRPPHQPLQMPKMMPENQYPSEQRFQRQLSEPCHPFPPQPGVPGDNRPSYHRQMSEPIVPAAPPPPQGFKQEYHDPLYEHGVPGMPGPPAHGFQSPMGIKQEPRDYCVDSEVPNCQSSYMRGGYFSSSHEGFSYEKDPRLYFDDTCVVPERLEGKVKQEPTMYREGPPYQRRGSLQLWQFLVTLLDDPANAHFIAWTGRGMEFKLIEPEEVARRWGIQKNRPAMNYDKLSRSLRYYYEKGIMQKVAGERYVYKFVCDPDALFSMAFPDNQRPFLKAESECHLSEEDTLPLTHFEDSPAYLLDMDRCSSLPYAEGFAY
# Summary of the method: as §1
# HSF1 = HSF1 (Homo sapiens, UniProt Q00613 1-529); details: protein: recombinant; tags: N-terminal GST; chain copies: 3; dsDNA, one strand shown
# HSF1, sequence (Q00613 whole entry): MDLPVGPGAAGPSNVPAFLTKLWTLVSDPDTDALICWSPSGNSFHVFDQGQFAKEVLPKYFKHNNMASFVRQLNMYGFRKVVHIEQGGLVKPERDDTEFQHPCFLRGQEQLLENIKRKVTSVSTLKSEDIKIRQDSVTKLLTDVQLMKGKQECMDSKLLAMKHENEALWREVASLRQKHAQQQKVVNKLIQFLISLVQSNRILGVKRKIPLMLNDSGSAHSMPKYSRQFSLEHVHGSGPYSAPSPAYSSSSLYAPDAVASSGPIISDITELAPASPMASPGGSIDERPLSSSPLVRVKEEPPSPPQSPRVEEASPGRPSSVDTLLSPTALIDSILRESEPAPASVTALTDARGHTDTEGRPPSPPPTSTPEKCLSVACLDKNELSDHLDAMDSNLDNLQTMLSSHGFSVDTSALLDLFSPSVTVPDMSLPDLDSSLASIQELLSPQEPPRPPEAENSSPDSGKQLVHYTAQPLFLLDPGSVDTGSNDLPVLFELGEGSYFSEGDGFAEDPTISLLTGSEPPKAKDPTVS
# Summary of the method: as §1
# SPIC = target: T2, SPIC (Homo sapiens, UniProt Q8N5J4 1-248); details: protein: recombinant; tags: N-terminal GST; dsDNA, one strand shown
# T2 sequence: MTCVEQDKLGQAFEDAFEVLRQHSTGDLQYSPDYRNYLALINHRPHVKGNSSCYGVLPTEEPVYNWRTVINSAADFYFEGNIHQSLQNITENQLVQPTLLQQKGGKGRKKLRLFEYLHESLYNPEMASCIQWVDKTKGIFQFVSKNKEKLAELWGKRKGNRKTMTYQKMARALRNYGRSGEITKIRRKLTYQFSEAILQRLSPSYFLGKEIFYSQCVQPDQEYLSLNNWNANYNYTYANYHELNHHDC
# Summary of the method: as §1
# ELF4 = ELF4 (Homo sapiens, UniProt Q99607 1-663); details: protein: recombinant; tags: N-terminal GST; dsDNA, one strand shown
# ELF4, sequence (Q99607 whole entry): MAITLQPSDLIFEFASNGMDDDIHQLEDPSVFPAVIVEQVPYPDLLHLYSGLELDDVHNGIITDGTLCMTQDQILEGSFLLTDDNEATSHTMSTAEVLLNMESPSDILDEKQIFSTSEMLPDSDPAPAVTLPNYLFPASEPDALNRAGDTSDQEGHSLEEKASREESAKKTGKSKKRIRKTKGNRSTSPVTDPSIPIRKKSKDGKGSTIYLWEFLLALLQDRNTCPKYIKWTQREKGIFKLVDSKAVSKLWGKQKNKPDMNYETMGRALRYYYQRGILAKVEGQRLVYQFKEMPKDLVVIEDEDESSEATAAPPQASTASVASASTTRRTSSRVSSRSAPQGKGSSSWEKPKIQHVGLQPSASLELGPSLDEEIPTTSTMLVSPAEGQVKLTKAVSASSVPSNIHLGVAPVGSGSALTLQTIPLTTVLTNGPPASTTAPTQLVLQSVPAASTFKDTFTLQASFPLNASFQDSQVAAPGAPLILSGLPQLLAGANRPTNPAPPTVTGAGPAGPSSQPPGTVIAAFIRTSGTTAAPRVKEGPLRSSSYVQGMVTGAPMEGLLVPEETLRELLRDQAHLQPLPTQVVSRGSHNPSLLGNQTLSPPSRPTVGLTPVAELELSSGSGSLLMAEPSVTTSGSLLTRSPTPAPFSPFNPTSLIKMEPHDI
# Summary of the method: as §1
# ELK4 = target: T3, ELK4 (Homo sapiens, UniProt P28324-2 1-405); details: protein: recombinant; tags: N-terminal GST; dsDNA, one strand shown
# T3 sequence: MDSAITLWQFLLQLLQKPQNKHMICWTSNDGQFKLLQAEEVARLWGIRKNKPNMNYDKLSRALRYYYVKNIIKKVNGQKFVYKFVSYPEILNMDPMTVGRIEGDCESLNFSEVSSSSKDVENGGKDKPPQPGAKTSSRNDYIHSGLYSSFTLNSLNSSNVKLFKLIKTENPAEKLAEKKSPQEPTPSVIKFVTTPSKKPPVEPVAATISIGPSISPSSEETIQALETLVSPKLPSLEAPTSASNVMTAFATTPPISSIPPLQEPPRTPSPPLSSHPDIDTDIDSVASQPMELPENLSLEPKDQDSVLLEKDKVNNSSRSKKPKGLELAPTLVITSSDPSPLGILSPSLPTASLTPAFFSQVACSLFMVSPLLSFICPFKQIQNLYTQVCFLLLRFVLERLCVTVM
# Summary of the method: as §1
# ETV2 = target: T4, ETV2 (Homo sapiens, UniProt O00321 1-342); details: protein: recombinant; tags: N-terminal GST; dsDNA, one strand shown
# T4 sequence: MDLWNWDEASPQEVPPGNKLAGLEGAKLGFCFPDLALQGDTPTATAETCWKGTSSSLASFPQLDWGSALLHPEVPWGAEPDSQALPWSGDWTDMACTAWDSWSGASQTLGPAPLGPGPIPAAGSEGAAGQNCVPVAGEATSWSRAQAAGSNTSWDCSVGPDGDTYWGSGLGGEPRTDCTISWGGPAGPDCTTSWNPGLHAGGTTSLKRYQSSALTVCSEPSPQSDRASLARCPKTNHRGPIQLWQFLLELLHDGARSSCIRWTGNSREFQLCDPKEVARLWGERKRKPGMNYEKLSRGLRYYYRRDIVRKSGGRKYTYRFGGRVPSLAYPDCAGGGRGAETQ
# Summary of the method: as §1
# ELF3 = target: T5, ELF3 (Homo sapiens, UniProt P78545 1-371); details: protein: recombinant; tags: N-terminal GST; dsDNA, one strand shown
# T5 sequence: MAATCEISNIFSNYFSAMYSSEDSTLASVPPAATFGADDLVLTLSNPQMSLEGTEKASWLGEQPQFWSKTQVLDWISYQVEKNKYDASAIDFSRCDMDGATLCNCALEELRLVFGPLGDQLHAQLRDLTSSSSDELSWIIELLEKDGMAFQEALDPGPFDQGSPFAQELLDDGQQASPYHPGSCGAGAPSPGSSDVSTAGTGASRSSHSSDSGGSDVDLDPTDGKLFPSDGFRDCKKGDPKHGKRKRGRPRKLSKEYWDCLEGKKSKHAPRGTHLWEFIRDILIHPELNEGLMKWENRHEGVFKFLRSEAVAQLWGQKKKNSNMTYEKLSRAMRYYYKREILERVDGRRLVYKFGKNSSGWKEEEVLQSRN
# Summary of the method: as §1
# CRX = CRX (Homo sapiens, UniProt O43186 1-299); details: protein: recombinant; tags: N-terminal GST; dsDNA, one strand shown
# CRX, sequence (O43186 whole entry): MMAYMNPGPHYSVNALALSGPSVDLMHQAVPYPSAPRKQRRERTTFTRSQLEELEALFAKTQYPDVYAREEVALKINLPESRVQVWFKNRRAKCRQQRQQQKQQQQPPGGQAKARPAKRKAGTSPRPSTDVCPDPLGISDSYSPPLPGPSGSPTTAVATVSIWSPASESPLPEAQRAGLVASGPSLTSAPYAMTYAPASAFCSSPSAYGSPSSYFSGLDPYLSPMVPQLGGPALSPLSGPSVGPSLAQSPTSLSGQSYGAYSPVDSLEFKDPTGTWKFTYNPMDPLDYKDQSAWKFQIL
# Summary of the method: as §1
sequence,measurement,setting,value
ATTCTC,binding signal,FEV,"1.32 fold enrichment (6-mer frequency, TF over GST control)"
same,binding signal,ETV5,"1.31 fold enrichment (6-mer frequency, TF over GST control)"
same,binding signal,HSF1,"2.42 fold enrichment (6-mer frequency, TF over GST control)"
same,binding signal,SPIC,"1.15 fold enrichment (6-mer frequency, TF over GST control)"
same,binding signal,ELF4,"1.35 fold enrichment (6-mer frequency, TF over GST control)"
same,binding signal,ELK4,"1.25 fold enrichment (6-mer frequency, TF over GST control)"
same,binding signal,ETV2,"1.36 fold enrichment (6-mer frequency, TF over GST control)"
same,binding signal,ELF3,"1.2 fold enrichment (6-mer frequency, TF over GST control)"
same,binding signal,CRX,"1.69 fold enrichment (6-mer frequency, TF over GST control)"
